# Test results taken from PubChem BioAssay (Tox21).
# “And” between values parts separate entries of the source, which are not always exact repeats. Equal entries are not always repeated. Results filed as inconclusive are left out. Where a call stands in place of a potency, no number is given. A number with no mark means an inactive call. The source made the active and inactive calls. Unless noted, the call rests on the fitted dose curve; in most records, active means well fitted curve in the direction sought with a large enough effect in the repeat runs; inconclusive means weak or mixed curves; inactive means no such curve, though single readings can be large; an effect the other way counts as inactive or inconclusive.
# Experiments:
# [1] = qHTS assay to identify small molecule agonists of the peroxisome proliferator-activated receptor delta (PPARd) signaling pathway - cell viability counter screen (AID 743211); further: nearly all actives have a fitted effect of over 55% in size; further: potency means the concentration at half of the fitted maximal effect
# In short: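 qHTS cell viability: PPARd-bla HEK293H; 17 h cpd, 37C; CellTiter-Glo, luminescence at 30 min RT.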
# [2] = qHTS assay to identify small molecule antagonists of the peroxisome proliferator-activated receptor delta (PPARd) signaling pathway - cell viability counter screen (AID 743213); further: nearly all actives have a fitted effect of over 50% in size; further: potency means the concentration at half of the fitted maximal effect
# In short: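 In this counter screen, HEK293H cells carrying a UAS-beta-lactamase reporter are co-treated with test compounds and 300 nM L165041 (final) for 17 h at 37 C; cell viability is quantified by CellTiter-Glo luminescence.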
# [3] = biological target: Bile acid receptor (Homo sapiens) (UniProt Q96RI1); assay: qHTS assay to identify small molecule agonists of the farnesoid-X-receptor (FXR) signaling pathway (AID 743220; active means well fitted activation curve with a large enough effect in the signal ratio in the repeat runs, not every such curve was filed as active; the % refers to the signal ratio; further: potency means the concentration at half of the fitted maximal effect)
# Sequence of Bile acid receptor (Homo sapiens) (Q96RI1 whole entry, looked up): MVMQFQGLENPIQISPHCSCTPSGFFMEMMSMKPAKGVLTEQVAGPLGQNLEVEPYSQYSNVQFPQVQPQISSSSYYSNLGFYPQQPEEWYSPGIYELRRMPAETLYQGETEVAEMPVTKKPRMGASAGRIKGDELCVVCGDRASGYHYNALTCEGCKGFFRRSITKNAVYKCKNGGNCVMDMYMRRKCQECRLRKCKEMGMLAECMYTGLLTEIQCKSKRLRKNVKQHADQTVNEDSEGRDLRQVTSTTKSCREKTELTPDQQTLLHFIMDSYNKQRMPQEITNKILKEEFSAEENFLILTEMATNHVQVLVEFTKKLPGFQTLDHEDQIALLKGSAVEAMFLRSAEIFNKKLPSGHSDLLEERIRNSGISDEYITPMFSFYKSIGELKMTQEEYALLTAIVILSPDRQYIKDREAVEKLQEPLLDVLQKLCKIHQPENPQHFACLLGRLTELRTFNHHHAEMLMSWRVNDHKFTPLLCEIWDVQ
# In short: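 FXR-UAS-bla HEK 293T cells carrying a UAS-driven beta-lactamase reporter were plated for 5 h at 37C/5% CO2, then exposed to DMSO-dissolved Tox21 10K compounds for 16 h at 37C. A LiveBLAzer B/G FRET substrate was loaded for 2 h at room temperature before fluorescence reading.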
# [4] = qHTS assay to identify small molecule agonists of the vitamin D receptor (VDR) signaling pathway - cell viability counter screen (AID 743224); further: nearly all actives have a fitted effect of over 50% in size; further: potency means the concentration at half of the fitted maximal effect
# In short: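 Compounds were pin-transferred onto VDR-bla cells plated 4 h earlier; following 16 h incubation at 37C, cell viability was quantified by CellTiter-Glo luminescence after 30 min at room temperature.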
# [5] = qHTS assay to identify small molecule agonists of the NFkB signaling pathway - cell viability counter screen (AID 1159515; calls by dose curve; further: nearly all actives have a fitted effect of over 55% in size; further: potency means the concentration at half of the fitted maximal effect)
# In short: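 Parallel cytotoxicity counter screen in ME-180 cells carrying an NFkB-response-element beta-lactamase reporter, 2,000 cells/well. Compound exposure lasted 5 hr at 37 C, 5% CO2. Cell viability was quantified by CellTiter-Glo luminescence.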
# [6] = biological target: Nuclear receptor ROR-gamma (Homo sapiens) (UniProt P51449); assay: qHTS assay to identify small molecule antagonists of the retinoid-related orphan receptor gamma (ROR-gamma) signaling pathway (AID 1159521; further: nearly all actives have a fitted effect of over 50% in size; further: potency means the concentration at half of the fitted maximal effect)
# In short: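 Decreased RORE-driven luciferase luminescence indicates antagonism. Tet-on RORγ CHO cells received compound, then 1 uM final doxycycline 2 h later; signal read after 16 h incubation.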
# [7] = qHTS assay to identify small molecule agonists of the AP-1 signaling pathway - cell viability counter screen (AID 1159525; calls by dose curve; further: nearly all actives have a fitted effect of over 55% in size; further: potency means the concentration at half of the fitted maximal effect)
# In short: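 Same-well cytotoxicity counter screen of the Tox21 10K library in ME-180 cells. The readout is ATP-dependent luminescence after 5 h compound treatment. Data are normalised to DMSO and tetra n-octyl ammonium bromide controls.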
# [8] = biological target: Peroxisome proliferator-activated receptor delta (Homo sapiens) (UniProt Q03181); assay: qHTS assay to identify small molecule agonists of the peroxisome proliferator-activated receptor delta (PPARd) signaling pathway (AID 743212; calls by dose curve; further: potency means the concentration at half of the fitted maximal effect)
# Sequence of Peroxisome proliferator-activated receptor delta (Homo sapiens) (Q03181 whole entry, looked up): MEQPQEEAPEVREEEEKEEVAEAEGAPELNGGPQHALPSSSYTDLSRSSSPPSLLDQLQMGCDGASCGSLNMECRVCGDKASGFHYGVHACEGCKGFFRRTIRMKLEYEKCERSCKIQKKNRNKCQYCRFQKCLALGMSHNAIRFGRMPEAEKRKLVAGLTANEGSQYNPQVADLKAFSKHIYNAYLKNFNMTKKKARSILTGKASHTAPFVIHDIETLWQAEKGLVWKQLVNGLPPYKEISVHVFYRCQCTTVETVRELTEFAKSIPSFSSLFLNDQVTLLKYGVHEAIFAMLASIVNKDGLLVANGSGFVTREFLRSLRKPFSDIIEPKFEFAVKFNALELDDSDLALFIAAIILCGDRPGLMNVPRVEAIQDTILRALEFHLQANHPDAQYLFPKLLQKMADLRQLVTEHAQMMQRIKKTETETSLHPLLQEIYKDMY
# In short: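 Tox21 library screened in GeneBLAzer PPARd UAS-bla HEK293H cells. After compound treatment at 37 C, a FRET-based beta-lactamase substrate was applied for 2 h and fluorescence recorded.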
# [9] = qHTS assay to identify small molecule antagonists of the farnesoid-X-receptor (FXR) signaling pathway - cell viability counter screen (AID 743221; active means well fitted cell-killing curve with a large enough effect in the repeat runs, not every such curve was filed as active; further: nearly all actives have a fitted effect of over 50% in size; further: potency means the concentration at half of the fitted maximal effect)
# In short: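 After a 5 h settling period, FXR-bla HEK 293T cells receive compound and chenodeoxycholic acid (50 uM final) and incubate 16 h at 37 C; CellTiter-Glo luminescence, read after 30 min at room temperature, reports cell viability.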
# [10] = qHTS assay to identify small molecule agonists of the AP-1 signaling pathway (AID 1159526; calls by dose curve)
# [11] = qHTS assay to identify small molecule agonists of the farnesoid-X-receptor (FXR) signaling pathway - cell viability counter screen (AID 743218); further: potency means the concentration at half of the fitted maximal effect; nearly all actives have a fitted effect of over 45% in size
# In short: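 Viability of FXR-bla HEK 293T cells is measured by ATP-based CellTiter-Glo luminescence following 16 h compound treatment at 37 C and a prior 2 h room-temperature beta-lactamase substrate step.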
# [12] = biological target: Vitamin D3 receptor (Homo sapiens) (UniProt P11473); assay: qHTS assay to identify small molecule antagonists of the vitamin D receptor (VDR) signaling pathway (AID 743223; active means well fitted inhibition curve with a large enough effect in the signal ratio in the repeat runs, not every such curve was filed as active; the % refers to the signal ratio)
# Sequence of Vitamin D3 receptor (Homo sapiens) (P11473 whole entry, looked up): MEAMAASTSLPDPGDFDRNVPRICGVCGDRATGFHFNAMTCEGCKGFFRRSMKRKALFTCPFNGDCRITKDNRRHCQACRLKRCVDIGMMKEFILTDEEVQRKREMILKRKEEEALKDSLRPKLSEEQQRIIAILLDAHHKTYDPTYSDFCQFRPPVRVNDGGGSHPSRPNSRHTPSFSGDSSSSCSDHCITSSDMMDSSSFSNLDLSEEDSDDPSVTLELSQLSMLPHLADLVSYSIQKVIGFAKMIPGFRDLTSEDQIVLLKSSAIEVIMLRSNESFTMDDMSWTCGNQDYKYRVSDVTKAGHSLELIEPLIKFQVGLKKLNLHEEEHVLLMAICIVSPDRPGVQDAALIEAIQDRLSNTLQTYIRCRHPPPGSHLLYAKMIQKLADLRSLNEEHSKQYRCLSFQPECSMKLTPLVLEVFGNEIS
# In short: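 Reporter line VDR-bla; stimulus 1alpha,25-(OH)2 vitamin D3, 3 nM final; compound co-addition, 16 h 37C/5% CO2; LiveBLAzer B/G substrate 2 h RT; fluorescence intensity.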
# [13] = biological target: Vitamin D3 receptor (Homo sapiens) (UniProt P11473); assay: qHTS assay to identify small molecule agonists of the vitamin D receptor (VDR) signaling pathway (AID 743222; calls by dose curve)
# In short: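 Fluorescence from cleaved LiveBLAzer B/G FRET substrate served as readout. VDR-bla cells had been treated 16 h at 37C with test compounds in DMSO, following a 4 h settling period, and substrate was loaded for 2 h at RT.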
# [14] = qHTS assay to identify small molecule antagonists of the retinoid-related orphan receptor gamma (ROR-gamma) signaling pathway - cell viability counter screen (AID 1159520); further: nearly all actives have a fitted effect of over 50% in size; further: potency means the concentration at half of the fitted maximal effect
# In short: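 Tet-on ROR gamma CHO cells were given compounds for 2 hr, then doxycycline hyclate at 1 uM final, and incubated 16 hr at 37 C. Viability was measured as ATP content by CellTiter-Glo luminescence.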
# [15] = biological target: Bile acid receptor (Homo sapiens) (UniProt Q96RI1); assay: qHTS assay to identify small molecule antagonists of the farnesoid-X-receptor (FXR) signaling pathway (AID 743217; active means well fitted inhibition curve with a large enough effect in the signal ratio in the repeat runs, not every such curve was filed as active; the % refers to the signal ratio)
# In short: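 Screen of the Tox21 10K library in quantitative HTS format using FXR-UAS-bla HEK 293T reporter cells. Agonist chenodeoxycholic acid, 50 uM final, added with compounds; 16 h incubation at 37 °C; beta-lactamase FRET fluorescence measured.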
# [16] = qHTS assay to identify small molecule antagonists of the vitamin D receptor (VDR) signaling pathway - cell viability counter screen (AID 743225); further: nearly all actives have a fitted effect of over 50% in size
# In short: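 Parallel cytotoxicity test: VDR-UAS-bla HEK 293T, 3 nM (final) 1-alpha,25-dihydroxyvitamin D3 with test compound, 16 h, 37C. Endpoint is CellTiter-Glo luminescence in the same wells.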
# [17] = biological target: Peroxisome proliferator-activated receptor delta (Homo sapiens) (UniProt Q03181); assay: qHTS assay to identify small molecule antagonists of the peroxisome proliferator-activated receptor delta (PPARd) signaling pathway (AID 743215; active means well fitted inhibition curve with a large enough effect in the signal ratio in the repeat runs, not every such curve was filed as active; the % refers to the signal ratio;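 further: cells stimulated with agonist L165041 at 300 nM final during compound exposure; series mostly up to about 62 µM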)
# In short: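 Plated HEK293H PPARd-bla cells rested 5 h at 37 C and 5% CO2. Compound, then agonist L165041 at 300 nM final, was added; 17 h at 37 C followed. Substrate loading, 2 h room temperature, fluorescence measured.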
# [18] = qHTS assay to identify small molecule agonists of the endoplasmic reticulum stress response signaling pathway (AID 1159516; active means well fitted activation curve with a large enough effect in the signal ratio in the repeat runs, not every such curve was filed as active; the % refers to the signal ratio)
# In short: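 Using a HeLa line with an ESRE-driven beta-lactamase gene, agonist activity was measured by FRET substrate fluorescence (460 and 530 nm emission) after cells were treated with compounds for 5 hr at 37 C and 5% CO2.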
# [19] = qHTS assay to identify small molecule agonists of the endoplasmic reticulum stress response signaling pathway - cell viability counter screen (AID 1159517; calls by dose curve; further: nearly all actives have a fitted effect of over 50% in size; further: potency means the concentration at half of the fitted maximal effect)
# In short: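 In parallel with the ESRE reporter read, cytotoxicity was scored by CellTiter-Glo luminescence (30 min, room temperature) on HeLa ESRE-bla cells dosed for 5 hr.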
# [20] = biological target: Retinoic acid receptor RXR-alpha (Homo sapiens) (UniProt P19793); assay: qHTS assay to identify small molecule agonists of the RXR signaling pathway (AID 1159527; calls by dose curve; further: nearly all actives have a fitted effect of over 35% in size)
# Sequence of Retinoic acid receptor RXR-alpha (Homo sapiens) (P19793 whole entry, looked up): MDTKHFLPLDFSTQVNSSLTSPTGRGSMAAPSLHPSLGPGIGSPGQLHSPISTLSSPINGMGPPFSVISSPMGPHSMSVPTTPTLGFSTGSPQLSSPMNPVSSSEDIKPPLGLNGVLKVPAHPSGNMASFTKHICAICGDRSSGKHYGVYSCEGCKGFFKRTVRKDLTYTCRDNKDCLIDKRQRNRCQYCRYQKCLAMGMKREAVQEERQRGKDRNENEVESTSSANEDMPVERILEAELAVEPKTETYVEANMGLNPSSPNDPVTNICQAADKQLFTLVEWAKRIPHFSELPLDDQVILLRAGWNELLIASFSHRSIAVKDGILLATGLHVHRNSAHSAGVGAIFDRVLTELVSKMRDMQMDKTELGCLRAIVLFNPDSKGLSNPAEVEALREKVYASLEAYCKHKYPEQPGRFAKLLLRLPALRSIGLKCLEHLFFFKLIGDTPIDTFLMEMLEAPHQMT
# In short: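 16 hr incubation of compound-treated RXR-alpha-UAS-bla HEK 293T cells (2% charcoal-stripped FBS, 37 C) preceded a 2 hr room-temperature LiveBLAzer FRET substrate step and blue/green fluorescence measurement.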
structure (smiles),measurement,setting,value
N#CSc1ccc(N)c([N+](=O)[O-])c1,Potency,[1],55.3 µM (active)
same,Potency,[2],49.3 µM (active)
same,Potency,[3],inactive
same,Potency,[4],55.3 µM (active)
same,Potency,[5],inactive
same,Potency,[6],48.9 µM (active)
same,Potency,[7],inactive
Nc1c2ccccc2nc2ccccc12,Potency,[1],inactive
same,Potency,[8],26.6 µM (active)
same,Potency,[2],inactive
same,Potency,[3],9.44 µM (active)
same,Potency,[9],inactive
same,Potency,[4],inactive
same,Potency,[5],inactive
same,Potency,[6],inactive
same,Potency,[7],inactive
same,Potency,[10],inactive
CCc1cc(Cc2cc(CC)c(N)c(CC)c2)cc(CC)c1N,Potency,[1],54.9 µM (active)
same,Potency,[2],54.9 µM (active)
same,Potency,[11],43.6 µM (active)
same,Potency,[3],inactive
same,Potency,[9],inactive
same,Potency,[12],inactive
same,Potency,[5],49 µM (active)
same,Potency,[6],48.6 µM (active)
CCC(CN)=C(c1ccccc1)c1ccccc1,Potency,[1],29.8 µM (active)
same,Potency,[8],inactive
same,Potency,[2],13.3 µM (active)
same,Potency,[11],23.7 µM (active)
same,Potency,[13],inactive
same,Potency,[12],inactive
same,Potency,[5],inactive
same,Potency,[14],inactive
same,Potency,[7],inactive
O=Cc1cc(O)ccc1Br,Potency,[8],inactive
same,Potency,[2],inactive
same,Potency,[15],inactive
same,Potency,[3],inactive
same,Potency,[9],inactive
same,Potency,[13],inactive
same,Potency,[12],inactive
same,Potency,[4],inactive
same,Potency,[16],inactive
same,Potency,[5],inactive
same,Potency,[6],inactive
same,Potency,[7],inactive
same,Potency,[10],inactive
O=c1c(-c2ccccc2)c1-c1ccccc1,Potency,[11],9.44 µM (active)
same,Potency,[3],inactive
same,Potency,[9],13.3 µM (active)
same,Potency,[5],inactive
same,Potency,[6],18.8 µM (active)
CSc1ccc2c(c1)C(N1CCN(C)CC1)Cc1ccccc1S2 (centres undefined),Potency,[1],29.8 µM (active)
same,Potency,[2],16.8 µM (active)
same,Potency,[15],inactive
same,Potency,[11],26.6 µM (active)
same,Potency,[3],inactive
same,Potency,[4],23.7 µM (active)
same,Potency,[5],23.9 µM (active)
same,Potency,[14],inactive
same,Potency,[7],inactive
CNc1ccc(O)cc1,Potency,[1],38.8 µM (active)
same,Potency,[2],43.6 µM (active)
same,Potency,[9],inactive
same,Potency,[4],38.8 µM (active)
same,Potency,[5],48.9 µM (active)
same,Potency,[14],7.68 µM (active)
same,Potency,[7],24.5 µM (active)
CCCCCCCCCCCCCCCC(=O)OC[C@H](O)[C@H]1OC(=O)C(O)=C1O,Potency,[1],49 µM (active)
same,Potency,[8],49 µM (active)
same,Potency,[2],inactive
same,Potency,[17],inactive
same,Potency,[9],inactive
same,Potency,[13],inactive
same,Potency,[12],inactive
same,Potency,[4],34.7 µM (active)
same,Potency,[16],inactive
same,Potency,[5],inactive
same,Potency,[14],inactive
O=C(Nc1ccc(Oc2ccc(Cl)cc2)c(Cl)c1)c1cc(I)cc(I)c1O,Potency,[3],inactive
same,Potency,[13],inactive
same,Potency,[12],inactive
same,Potency,[5],inactive
same,Potency,[6],23.7 µM (active)
same,Potency,[7],inactive
O=C(Oc1cccc2cccnc12)c1ccccc1,Potency,[1],3.35 µM (active)
same,Potency,[8],inactive
same,Potency,[2],4.22 µM (active)
same,Potency,[11],9.44 µM (active)
same,Potency,[9],8.41 µM (active)
same,Potency,[12],inactive
same,Potency,[16],inactive
same,Potency,[5],2.39 µM (active)
same,Potency,[14],inactive
same,Potency,[7],inactive
CCCCC(CC)COP(=O)(O)OCC(CC)CCCC (centres undefined),Potency,[1],55 µM (active)
same,Potency,[2],inactive
same,Potency,[11],55 µM (active) and 43.6 µM (active)
same,Potency,[3],inactive
same,Potency,[9],inactive
same,Potency,[12],inactive
same,Potency,[4],55 µM (active)
same,Potency,[16],inactive
same,outcome,[18],inactive
same,Potency,[19],55 µM (active) and 49 µM (active)
same,Potency,[14],inactive
same,Potency,[6],54.6 µM (active) and 48.6 µM (active)
same,Potency,[7],inactive
Oc1cccc(-c2c3nc(c(-c4cccc(O)c4)c4ccc([nH]4)c(-c4cccc(O)c4)c4nc(c(-c5cccc(O)c5)c5ccc2[nH]5)CC4)C=C3)c1,Potency,[1],13.3 µM (active)
same,Potency,[11],21.1 µM (active)
same,Potency,[4],26.6 µM (active)
same,Potency,[5],inactive
COc1cccc(N)c1,Potency,[1],inactive
same,Potency,[15],inactive
same,Potency,[3],inactive
same,Potency,[9],inactive
same,Potency,[12],inactive
same,outcome,[18],inactive
same,Potency,[19],inactive
same,Potency,[14],inactive
same,Potency,[6],inactive
same,Potency,[7],inactive
same,Potency,[10],inactive
same,Potency,[20],inactive
